# Inconclusive results are not listed. Unmarked numbers belong to inactive results. Activity calls are given as the source filed them. Calls come from the whole dose curve.
# Assay: Confirmatory qHTS for inhibitors of SARS-S pseudo-typed particle cell entry
# Settings: SARS-S pseudotyped particle cell entry, reporter luminescence; series mostly up to 57.1 µM; activity change, negative = inhibition: at the top concentration
SMILES,"activity change, negative = inhibition",Potency
CCCCCCOC(=O)NC(=N)c1ccc(NCc2nc3cc(C(=O)N(CCC(=O)OCC)c4ccccn4)ccc3n2C)cc1,-68.1%,–
CCc1c2c(nc3ccc(OC(=O)N4CCC(N5CCCCC5)CC4)cc13)-c1cc3c(c(=O)n1C2)COC(=O)[C@]3(O)CC,-64%,–
COc1cc(N)c(Cl)cc1C(=O)NC1CCN(CCCOc2ccc(F)cc2)CC1OC (stereo not drawn),-27%,–
CCC(C)(C)C(=O)O[C@H]1C[C@@H](C)C=C2C=C[C@H](C)[C@H](CC[C@@H]3C[C@@H](O)CC(=O)O3)[C@H]21,–,607 nM (active)
Cc1cc(C(C#N)c2ccc(Cl)cc2)c(Cl)cc1NC(=O)c1cc(I)cc(I)c1O (stereo not drawn),–,30400 nM (active)
Cc1c(N)nc(C(CC(N)=O)NCC(N)C(N)=O)nc1C(=O)NC(C(=O)NC(C)C(O)C(C)C(=O)NC(C(=O)NCCc1nc(-c2nc(C(=O)NCCCN[C@@H](C)c3ccccc3)cs2)cs1)C(C)O)C(O[C@@H]1O[C@@H](CO)[C@@H](O)[C@H](O)[C@@H]1O[C@H]1O[C@H](CO)[C@@H](O)[C@H](OC(N)=O)[C@@H]1O)c1cnc[nH]1 (stereo partly drawn),–,857 nM (active)
COc1cc2c(cc1Cc1cccc(Cl)c1F)c(=O)c(C(=O)O)cn2[C@H](CO)C(C)C,–,60.7 nM (active)
O=C(O)c1cc(O)c2c(c1)[C@H]([C@H]1c3cc(C(=O)O)cc(O)c3C(=O)c3c(O[C@@H]4O[C@H](CO)[C@@H](O)[C@H](O)[C@H]4O)cccc31)c1cccc(O[C@@H]3O[C@H](CO)[C@@H](O)[C@H](O)[C@H]3O)c1C2=O,-58.3% [at 33 µM],–
CN(C)CCC=C1c2ccccc2C(C)(C)c2ccccc21,–,10800 nM (active)
Oc1c(Cl)cc(Cl)c(Cl)c1Cc1c(O)c(Cl)cc(Cl)c1Cl,–,1210 nM (active)
COc1cccc2c1C(=O)c1c(O)c3c(c(O)c1C2=O)C[C@@](O)(C(=O)CO)C[C@@H]3O[C@H]1C[C@H](N)[C@H](OC2CCCCO2)[C@H](C)O1 (stereo partly drawn),–,7640 nM (active)
Nc1nc(Cl)nc2c1ncn2C1CC(O)C(CO)O1 (stereo not drawn),–,12100 nM (active)
C=C1c2c(Cl)ccc(O)c2C(O)=C2C(=O)[C@@]3(O)C(O)=C(C(N)=O)C(=O)[C@@H](N(C)C)[C@@H]3[C@@H](O)[C@H]12,–,15200 nM (active)
CN1CCC(=C2c3ccccc3C=Cc3ccccc32)CC1,–,27100 nM (active)
C[n+]1c2cc(N)ccc2cc2ccc(N)cc21 (tested in a mixture with another compound),–,6810 nM (active)
Cc1ccc(NC(=O)c2ccc(CN3CCN(C)CC3)cc2)cc1Nc1nccc(-c2cccnc2)n1,–,30400 nM (active)
COc1cccc2c1C(=O)c1c(O)c3c(c(O)c1C2=O)C[C@@](O)(C(C)=O)C[C@@H]3O[C@H]1C[C@H](N)[C@H](O)[C@H](C)O1,–,2150 nM (active)

SMILES,"activity change, negative = inhibition",Potency
CC(C)(C)NCC(O)COc1ccccc1C1CCCC1 (stereo not drawn),–,3410 nM (active)
N#CC(c1ccc(Cl)cc1)c1c(Cl)cc(-n2ncc(=O)[nH]c2=O)cc1Cl (stereo not drawn),–,19200 nM (active)
COc1cc([C@@H]2c3cc4c(cc3C(O[C@@H]3O[C@@H]5CO[C@@H](c6cccs6)OC5[C@H](O)[C@H]3O)C3COC(=O)[C@@H]32)OCO4)cc(OC)c1O (stereo partly drawn),–,1080 nM (active)
COC(=O)C[C@](O)(CCCC(C)(C)O)C(=O)O[C@@H]1C(OC)=C[C@]23CCCN2CCc2cc4c(cc2[C@H]13)OCO4,–,1520 nM (active)
C/C=C(/C)C(=O)O[C@H]1C(C)=CC23C(=O)C(C=C(CO)[C@@H](O)[C@]12O)[C@H]1[C@@H](C[C@H]3C)C1(C)C (stereo partly drawn),–,12.1 nM (active)
C=CC(=O)Nc1cc(Nc2nccc(-c3cn(C)c4ccccc34)n2)c(OC)cc1N(C)CCN(C)C,–,1520 nM (active)
CC[C@@]1(O)C(=O)OCc2c1cc1n(c2=O)Cc2c-1nc1ccccc1c2/C=N/OC(C)(C)C,–,85.7 nM (active)
CCN1CCN(Cc2ccc(Nc3ncc(F)c(-c4cc(F)c5nc(C)n(C(C)C)c5c4)n3)nc2)CC1,–,961 nM (active)
CC[C@@]1(O)C(=O)OCc2c1cc1n(c2=O)Cc2cc3c([N+](=O)[O-])cccc3nc2-1,–,124 nM (active)
COc1ccc2cc1Oc1ccc(cc1)C[C@H]1c3c(cc4c(c3Oc3cc5c(cc3OC)CCN(C)[C@@H]5C2)OCO4)CCN1C,–,2150 nM (active)
CC(C)OC(=O)OCOP(=O)(CO[C@H](C)Cn1cnc2c(N)ncnc21)OCOC(=O)OC(C)C,–,42.9 nM (active)
Cc1nnc(C(=O)NC(C)(C)c2nc(C(=O)NCc3ccc(F)cc3)c(O)c(=O)n2C)o1,–,10.8 nM (active)
O=C(Nc1ccc([N+](=O)[O-])cc1Cl)c1cc(Cl)ccc1O,–,541 nM (active)
C=C(C)[C@H]1Cc2c(ccc3c2O[C@@H]2COc4cc(OC)c(OC)cc4[C@@H]2C3=O)O1,–,34.1 nM (active)
O=C1CCc2ccc(OCCCCN3CCN(c4cccc(Cl)c4Cl)CC3)cc2N1,–,19200 nM (active)
N/C(=N\N=C\c1ccc(Cl)cc1)N/N=C/c1ccc(Cl)cc1,-27%,–
